Measured values from PubChem BioAssay.
Potency and affinity values are given separately. Inconclusive results are not listed. Activity calls are given as the source filed them.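 How the source made its calls, unless noted: active means a dose-response fit showing signal loss, with half-maximal concentration no higher than twice the top tested dose; inconclusive means flat fit between 30% and 70% signal loss, or poor fit; inactive means the rest.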

Columns and labels:
[1] = fungal growth arrest, C. neoformans – Alamar Blue, cherry-picks, dose response (AID 686998;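 active means falling signal with fitted half-maximal potency no higher than twice the top valid tested dose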)
[2] = C. neoformans lysis by adenylate kinase leakage – AK release luminescence, cherry-picks, dose response (AID 687000;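 active means fitted dose curve reaches 40% lysis signal rise at or below the highest valid concentration tested for that sample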;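 further: luminescent detection of adenylate kinase leaking from lysed yeast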)
[3] = viability loss in HepG2 hepatoma cells – cell-based, cherry-picks, set 2, cytotoxicity control, dose response (AID 687002)
[4] = viability loss in HeLa cells – cell-based, ATP luminescence, cherry-pick samples, cytotoxicity control, dose response (AID 687004;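 active means a fitted half-maximal concentration no higher than twice the top valid tested dose, with signal falling as cells die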)

Measured: outcome

CN(C)C(=O)c1ccc(-c2ccc([C@H]3[C@H](CO)N4CCCCN(CCC(F)(F)F)C[C@@H]34)cc2)cc1
inactive: all assays above

O=C(Nc1cccc(F)c1)N[C@H]1CC[C@H](CCNS(=O)(=O)c2cccc(Cl)c2)O[C@@H]1CO
inactive: all assays above

CO[C@@H]1CN(C)C(=O)c2cc(NS(=O)(=O)C3CCCCC3)ccc2OC[C@H](C)NC[C@@H]1C
inactive: all assays above

CO[C@@H]1CC[C@@H]2CCOc3c(C#N)cccc3C(=O)N(C)C[C@H](c3ccccc3)CC(=O)N(C)C[C@@H]1O2
inactive: all assays above

CC(=O)N1CCN(c2ccc(NC(=S)NC(=O)c3ccc(C)c([N+](=O)[O-])c3)cc2)CC1
inactive: all assays above

CNC[C@@H]1OCCCC[C@H](C)Oc2ccc(NC(=O)Nc3ccc(F)cc3)cc2C(=O)N([C@@H](C)CO)C[C@H]1C
inactive: all assays above

CN1CCN(C(=O)CN(c2ccc(I)cc2)S(=O)(=O)c2ccccc2)CC1
inactive: all assays above

Cc1noc(C)c1NC(=O)Nc1ccc2c(c1)C(=O)N([C@H](C)CO)C[C@@H](C)[C@H](CN(C)S(C)(=O)=O)OCCCC[C@@H](C)O2
inactive: all assays above

Cc1ccc(S(=O)(=O)N2C[C@@H](O)COC[C@@H]3O[C@H](CC(=O)NCc4ccc5c(c4)OCO5)CC[C@H]32)cc1
inactive: all assays above

COc1ccccc1-c1ccc([C@H]2[C@@H](C#N)N(C(=O)C3CC3)[C@@H]2CO)cc1
inactive: all assays above

COc1cccc(S(=O)(=O)Nc2ccc3c(c2)[C@H]2C[C@H](CC(=O)NCc4ccccc4F)O[C@@H](CO)[C@H]2O3)c1
inactive: all assays above

COc1ccccc1NC(=O)N[C@@H]1CC[C@H](CCn2cc(-c3ccccc3OC)nn2)O[C@H]1CO
inactive: all assays above

CCC(=O)N(C)C[C@H]1Oc2cc(C#CC(C)(C)O)ccc2S(=O)(=O)N([C@@H](C)CO)C[C@@H]1C
inactive: all assays above

C[C@@H]1CCCCO[C@@H](CN(C)S(=O)(=O)c2cccs2)[C@H](C)CN([C@@H](C)CO)C(=O)c2cc(NC(=O)CCC(F)(F)F)ccc2O1
inactive: all assays above

CCCN1C[C@@H](C)[C@H](OC)CN(C)C(=O)c2ccc(NC(=O)c3cccc(F)c3)cc2OC[C@@H]1C
inactive: all assays above

COCCNC(=O)C[C@@H]1CC[C@H]2[C@@H](COC[C@H](O)CN2Cc2cccc(-c3ccncc3)c2)O1
inactive: all assays above

C[C@@H]1CCCCO[C@H](CN(C)Cc2ccncc2)[C@@H](C)CN([C@@H](C)CO)C(=O)c2cc(NC(=O)Nc3ccccc3)ccc2O1
inactive: all assays above

COc1ccc(NC(=O)Nc2ccc3c(c2)C(=O)N([C@H](C)CO)C[C@@H](C)[C@@H](CN(C)S(=O)(=O)c2ccc(Cl)cc2)OCCCC[C@H](C)O3)cc1
inactive: all assays above

Cc1cccc(C)c1NC(=O)C(CCc1ccccc1)N1CCN(C)CC1 (configuration not stated)
inactive: all assays above

C[C@H]1CN([C@@H](C)CO)C(=O)c2cccc(NS(=O)(=O)c3cn(C)cn3)c2O[C@@H]1CN(C)CC1CCCCC1
inactive: all assays above

O=C(C[C@@H]1CC[C@@H]2[C@H](COC[C@H](O)CN2Cc2cccc(C(F)(F)F)c2)O1)NCc1ccc(Cl)cc1
inactive: all assays above

C[C@H](O)C#Cc1ccc([C@H]2[C@H](CO)N3CCCCN(CC4CCOCC4)C[C@@H]23)cc1
inactive: all assays above

COc1ccccc1CNC(=O)C[C@@H]1CC[C@@H]2[C@H](COc3ccc(NC(C)=O)cc3C(=O)N2C)O1
inactive: all assays above

CC(C)(C)NC(=O)CSc1ncnc2c1cnn2-c1ccccc1
inactive: all assays above

Cc1ccc(NC(=O)[C@H](C)NC(=O)C2CCN(C(=O)[C@@H](N)C(C)C)CC2)cc1
inactive: all assays above

O=C(C[C@@H]1CC[C@H]2[C@@H](COC[C@H](O)CN2Cc2cccc(C(F)(F)F)c2)O1)NCc1ccccc1
inactive: all assays above

COc1ccc(-c2cnc3c(c2)C(=O)N([C@H](C)CO)C[C@H](C)[C@H](CN(C)Cc2ccc(F)cc2)O3)cc1
inactive: all assays above

Cc1ccc(C2=NN(C(=O)c3ccc(Br)o3)C(c3ccc(C)cc3)C2)cc1 (configuration not stated)
inactive: all assays above

C/C=C/c1ccc([C@H]2[C@@H](C#N)N(S(=O)(=O)c3cccc(F)c3)[C@H]2CO)cc1
inactive: all assays above

O=C(Nc1ccccc1)N[C@@H]1CC[C@@H](CCNC(=O)c2ccccc2F)O[C@H]1CO
inactive: all assays above

CO[C@@H]1CN(C)C(=O)c2ccc(NC(=O)C3CC3)cc2OC[C@H](C)N(Cc2ccc(F)cc2)C[C@H]1C
inactive: all assays above

CO[C@@H]1CN(C)C(=O)c2cc(NC(=O)Nc3cccc(F)c3)ccc2OC[C@H](C)N(C)C[C@@H]1C
inactive: all assays above

Cc1cc(C(=O)Nc2ccc3c(c2)C(=O)N(C)[C@H]2CC[C@@H](CC(=O)N[C@@H](C)c4ccccc4)O[C@H]2CO3)no1
inactive: all assays above

C[C@H]1CN([C@@H](C)CO)C(=O)c2cc(NC(=O)CCN3CCOCC3)ccc2O[C@@H]1CN(C)Cc1ccc(C(=O)O)cc1
inactive: all assays above

CN1C(=O)c2cc(NS(C)(=O)=O)ccc2OC[C@@H]2O[C@@H](CC(=O)O)CC[C@@H]21
inactive: all assays above

C[C@@H]1CN([C@@H](C)CO)C(=O)c2cccc(NS(=O)(=O)c3ccc(F)cc3)c2O[C@H]1CN(C)S(=O)(=O)c1ccc(Cl)cc1
inactive: all assays above

CO[C@H](CN(C)Cc1ccc2c(c1)OCO2)[C@@H](C)CN(C(=O)c1ccccc1)[C@@H](C)CO
inactive: all assays above

CC1(C(=O)Nc2ccc3ccccc3c2)CCC(=O)N1C1CC1 (configuration not stated)
inactive: all assays above

Cc1noc(C)c1NC(=O)Nc1cccc2c1O[C@H](CN(C)S(=O)(=O)c1cn(C)cn1)[C@H](C)CN([C@H](C)CO)C2=O
inactive: all assays above

C[C@H]1CN([C@@H](C)CO)C(=O)Cc2cc(NC(=O)Nc3ccccc3)ccc2O[C@H]1CN(C)C(=O)Nc1ccc2c(c1)OCO2
inactive: all assays above

C[C@H](CO)N1C[C@H](C)[C@@H](CN(C)Cc2cccc(C(F)(F)F)c2)OCc2cnnn2CCCC1=O
inactive: all assays above

CCCNC(=O)N1C[C@H](O)COC[C@H]2O[C@H](CC(=O)N3CCN(C)CC3)CC[C@@H]21
inactive: all assays above

COc1ccc(NC(=O)Nc2ccc3c(c2)C(=O)N([C@H](C)CO)C[C@@H](C)[C@H](CN(C)S(=O)(=O)c2ccc(Cl)cc2)OCCCC[C@@H](C)O3)cc1
inactive: all assays above

CCCNC(=O)N(C)C[C@@H]1Oc2ncc(C#CCc3ccccc3)cc2C(=O)N([C@@H](C)CO)C[C@@H]1C
inactive: all assays above

Cc1ccc(S(=O)(=O)N2C[C@@H](O)COC[C@H]3O[C@H](CC(=O)NCc4ccc5c(c4)OCO5)CC[C@@H]32)cc1
inactive: all assays above

CN1C(=O)c2cc(NC(=O)NC3CCCC3)ccc2OC[C@H]2O[C@@H](CC(=O)NCC3CC3)CC[C@@H]21
inactive: all assays above

CC(C)NC(=O)N(C)C[C@@H]1OCCCC[C@H](C)Oc2ccc(NC(=O)c3ccccc3)cc2C(=O)N([C@H](C)CO)C[C@H]1C
inactive: all assays above

C/C=C/c1ccc([C@@H]2[C@@H](CNC(=O)c3ccccc3)N(C(C)=O)[C@H]2CO)cc1
inactive: all assays above
